Assay results taken from PubChem BioAssay AID1159580 (chemical genetic matrix, 2015).
“And” between values parts separate entries of the source, which are not always exact repeats. Identical values can stand only once. Screen size: about 5,500 compounds; about 2,000 (36%) were called active. Inconclusive results (about 18%) are left out. No stated cut-off is given here; in the data, active means normalized growth mostly below about 0.91 (no sharp cut-off); inconclusive means no clear call, values can overlap the other calls; inactive means mostly above about 0.92. This is one part of the list.

Assay: chemical genetic growth profiling, strain panel (AID 1159580);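 further: tested at 20 µM; growth read once vehicle control cultures reached saturation at 30 °C; 1 = growth at the plate median or of vehicle wells; lower values mean less growth of the strain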
Details: S. cerevisiae deletion strains, growth OD

Measured: normalized growth

CNCc1ccccc1
inactive: locus YAL013W, strain DEP1, active compounds read low 0.994 | locus YAL021C, strain ccr4, active compounds read low 1.01 | locus YAL026C, strain drs2, active compounds read low 1.02 | locus YAL030W, strain snc1, active compounds read low 1.02 | locus YBL061C, strain skt5, active compounds read low 1.03 | locus YBR009C, strain hhf1, active compounds read low 1.02 | locus YBR021W, strain FUR4, active compounds read low 1.03 | locus YBR023C, strain chs3, active compounds read low 1.03 | locus YBR171W, strain sec66, active compounds read low 1.03 | locus YBR229C, strain ROT2, active compounds read low 0.965 | locus YBR231C, strain swc5, active compounds read low 1.01 | locus YBR279W, strain paf1, active compounds read low 1.02 | locus YCL011C, strain gbp2, active compounds read low 1.02 | locus YCL016C, strain dcc1, active compounds read low 1.02 | locus YCL029C, strain bik1, active compounds read low 0.984 | locus YCL061C, strain MRC1, active compounds read low 1.01 | locus YCL069W, strain vba3, active compounds read low 1.02 | locus YCR088W, strain abp1, active compounds read low 1.03 | locus YDL005C, strain med2, active compounds read low 1.02 | locus YDL035C, strain GPR1, active compounds read low 1 | locus YDL040C, strain nat1, active compounds read low 1 | locus YDL074C, strain BRE1, active compounds read low 1.05 | locus YDL101C, strain DUN1, active compounds read low 0.982 | locus YDL134C, strain PPH21, active compounds read low 0.992 | locus YDL185W, strain tfp1, active compounds read low 0.987 | locus YDL192W, strain arf1, active compounds read low 0.997 | locus YDR001C, strain nth1, active compounds read low 1.02 | locus YDR069C, strain doa4, active compounds read low 1.01 | locus YDR101C, strain arx1, active compounds read low 1.05 | locus YDR137W, strain rgp1, active compounds read low 1.04 | locus YDR159W, strain sac3, active compounds read low 1.05 | locus YDR162C, strain NBP2, active compounds read low 0.957 | locus YDR195W, strain ref2 0.999 | locus YDR297W, strain sur2, active compounds read low 1.02 | locus YDR318W, strain mcm21, active compounds read low 0.965 | locus YDR334W, strain swr1, active compounds read low 1.03 | locus YDR335W, strain msn5, active compounds read low 1.02 | locus YDR388W, active compounds read low 1.01 | locus YDR392W, strain spt3, active compounds read low 1.01 | locus YDR502C, strain sam2, active compounds read low 1 | locus YEL003W, strain gim4, active compounds read low 1.02 | locus YEL037C, strain rad23, active compounds read low 1.02 | locus YEL061C, strain CIN8 (second series), active compounds read low 1.03 | locus YEL061C, strain CIN8, active compounds read low 0.996 | locus YER015W, strain faa2, active compounds read low 1.01 | locus YER016W, strain bim1, active compounds read low 1.02 | locus YER110C, active compounds read low 0.99 | locus YER111C, strain swi4, active compounds read low 1.02 | locus YER155C, strain BEM2 (second series), active compounds read low 1.02 | locus YER155C, strain BEM2, active compounds read low 0.987 | locus YER167W, strain BCK2, active compounds read low 0.988 | locus YFR010W, strain ubp6, active compounds read low 1.04 | locus YGL078C, strain dbp3, active compounds read low 0.999 | locus YGL086W, strain mad1, active compounds read low 1.06 | locus YGL167C, strain pmr1, active compounds read low 1.03 | locus YGL173C, strain kem1, active compounds read low 1.03 | locus YGL227W, strain vid30, active compounds read low 1.03 | locus YGL240W, strain doc1, active compounds read low 1.01 | locus YGL248W, strain PDE1, active compounds read low 0.984 | locus YGL253W, strain hxk2, active compounds read low 1.03 | locus YGR078C, strain PAC10, active compounds read low 0.981 | locus YGR135W, strain pre9, active compounds read low 0.972 | locus YGR229C, strain SMI1, active compounds read low 0.986 | locus YGR252W, strain gcn5, active compounds read low 0.908 | locus YHR013C, strain ard1, active compounds read low 1.03 | locus YHR027C, strain rpn1, active compounds read low 1.04 | locus YHR030C, strain SLT2, active compounds read low 1.01 and 0.986 | locus YHR079C, strain IRE1 (second series), active compounds read low 0.989 | locus YHR079C, strain IRE1, active compounds read low 0.975 | locus YHR094C, strain hxt1, active compounds read low 0.978 | locus YHR129C, strain ARP1, active compounds read low 1 | locus YHR142W, strain chs7, active compounds read low 1.05 | locus YHR200W, strain rpn10, active compounds read low 0.999 | locus YIL066C, strain RNR3, active compounds read low 0.992 | locus YIL073C, strain SPO22, active compounds read low 1.01 | locus YIL125W, strain kgd1, active compounds read low 1 | locus YIR030C, strain dcg1, active compounds read low 0.99 | locus YJL092W, strain hpr5, active compounds read low 1.02 | locus YJL095W, strain BCK1 (second series), active compounds read low 1.02 | locus YJL095W, strain BCK1, active compounds read low 0.95 and 0.974 | locus YJL115W, strain asf1, active compounds read low 1.03 | locus YJL129C, strain trk1, active compounds read low 1.05 | locus YJL134W, strain LCB3, active compounds read low 0.996 | locus YJL154C, strain vps35, active compounds read low 1.03 | locus YJL164C, strain tpk1, active compounds read low 1.01 | locus YJL166W, strain qcr8, active compounds read low 1.02 | locus YJL168C, strain set2, active compounds read low 0.991 | locus YJL187C, strain SWE1 (second series), active compounds read low 0.977 | locus YJL187C, strain SWE1, active compounds read low 1.03 | locus YJR043C, strain POL32, active compounds read low 1
